Results from the supplement of paper PMC10849652.
The full data set covers some 7,900 targets. This sample favours those with a hit. About 0.6% of all pairs of compound and target were hits. A number with no mark means an inactive call.

Experiments:
Experiment in all cases: log2 fold change, soluble protein after heating vs DMSO (PISA); higher = thermal stabilisation; K562 cells, 10 uM, 30 min; active = over 0.2 and 3.5 SD of the protein, either way, in both replicates (recomputed)
bafetinib = compound: Cc1ccc(NC(=O)c2ccc(CN3CC[C@H](N(C)C)C3)c(C(F)(F)F)c2)cc1Nc1nccc(-c2cncnc2)n1 [bafetinib]
Procedure, shortened: (§1)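 K562 cells (2×10^6 cells/mL) were treated with 10 μM compound for 30 min, and aliquots were heated for 3 min over 48°C-58°C. Pooled aliquots were extracted in PBS with 0.5% NP-40 at 4°C, and the supernatant after 21,000xg for 90 min was measured by TMTpro 16plex LC-MS/MS with channel sums equalised. Reported thermal stability, relative to control samples and from duplicates, is a log2 fold change.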

[1] = compound: Cc1cccc(CC(=O)N2CCc3c2ccc(-c2cn(C)c4ncnc(N)c24)c3F)n1
Procedure, shortened: as §1

nilotinib = compound: Cc1cn(-c2cc(NC(=O)c3ccc(C)c(Nc4nccc(-c5cccnc5)n4)c3)cc(C(F)(F)F)c2)cn1 [nilotinib]
Procedure, shortened: as §1

[2] = compound: Cc1nc(Nc2n[nH]c3c2CN(C(=O)N[C@H](CN(C)C)c2ccccc2)C3(C)C)c2sccc2n1
Procedure, shortened: as §1

dasatinib = compound: Cc1nc(Nc2ncc(C(=O)Nc3c(C)cccc3Cl)s2)cc(N2CCN(CCO)CC2)n1 [dasatinib]
Procedure, shortened: as §1

[3] = compound: Cc1ncc(-c2ccnc(Nc3ccc(S(C)(=O)=O)cc3)n2)n1C(C)C
Procedure, shortened: as §1

[4] = compound: Cn1cc(-c2ccc3c(c2)CCN3C(=O)Cc2cccc(C(F)(F)F)c2)c2c(N)ncnc21
Procedure, shortened: as §1

[5] = compound: Cn1cc(-c2ccc3nnc(C(F)(F)c4ccc5ncccc5c4)n3n2)cn1
Procedure, shortened: as §1

tipifarnib = compound: Cn1cncc1[C@@](N)(c1ccc(Cl)cc1)c1ccc2c(c1)c(-c1cccc(Cl)c1)cc(=O)n2C [tipifarnib]
Procedure, shortened: as §1

mubritinib = compound: FC(F)(F)c1ccc(/C=C/c2nc(COc3ccc(CCCCn4ccnn4)cc3)co2)cc1 [mubritinib]
Procedure, shortened: as §1

UniProt P00374, sequence (P00374 whole entry, looked up): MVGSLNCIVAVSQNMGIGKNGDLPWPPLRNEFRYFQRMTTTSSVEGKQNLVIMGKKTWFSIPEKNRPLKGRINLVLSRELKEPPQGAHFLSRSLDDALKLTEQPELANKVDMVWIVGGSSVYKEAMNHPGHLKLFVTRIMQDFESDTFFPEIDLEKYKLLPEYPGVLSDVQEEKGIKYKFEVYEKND
UniProt Q8NBI2, sequence (Q8NBI2 whole entry, looked up): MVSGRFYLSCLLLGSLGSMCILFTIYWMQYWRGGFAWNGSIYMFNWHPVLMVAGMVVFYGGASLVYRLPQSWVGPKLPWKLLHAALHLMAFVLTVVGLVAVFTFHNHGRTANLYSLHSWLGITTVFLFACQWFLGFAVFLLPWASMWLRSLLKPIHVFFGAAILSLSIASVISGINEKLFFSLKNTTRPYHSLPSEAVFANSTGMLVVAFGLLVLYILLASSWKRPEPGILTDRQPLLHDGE
UniProt P29692, sequence (P29692 whole entry, looked up): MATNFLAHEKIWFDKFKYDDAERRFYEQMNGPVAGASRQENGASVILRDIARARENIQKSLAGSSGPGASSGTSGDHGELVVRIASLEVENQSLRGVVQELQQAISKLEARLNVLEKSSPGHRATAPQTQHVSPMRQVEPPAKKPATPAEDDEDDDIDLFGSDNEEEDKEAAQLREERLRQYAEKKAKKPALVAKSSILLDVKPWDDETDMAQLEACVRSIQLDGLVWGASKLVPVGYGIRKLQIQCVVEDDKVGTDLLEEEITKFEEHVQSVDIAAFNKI
UniProt Q16254, sequence (Q16254 whole entry, looked up): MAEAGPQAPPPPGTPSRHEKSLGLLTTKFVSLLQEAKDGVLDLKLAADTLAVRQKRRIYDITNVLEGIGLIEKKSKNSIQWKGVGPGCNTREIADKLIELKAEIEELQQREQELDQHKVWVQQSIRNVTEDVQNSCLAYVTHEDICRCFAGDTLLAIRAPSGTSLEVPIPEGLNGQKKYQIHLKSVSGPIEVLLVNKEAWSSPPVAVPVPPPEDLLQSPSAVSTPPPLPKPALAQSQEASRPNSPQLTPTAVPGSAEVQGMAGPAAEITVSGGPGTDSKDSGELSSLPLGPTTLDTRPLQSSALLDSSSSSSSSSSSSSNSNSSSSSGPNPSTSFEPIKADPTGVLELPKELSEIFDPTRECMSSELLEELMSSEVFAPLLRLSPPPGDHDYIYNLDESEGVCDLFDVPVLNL
UniProt Q96GE9, sequence (Q96GE9 whole entry, looked up): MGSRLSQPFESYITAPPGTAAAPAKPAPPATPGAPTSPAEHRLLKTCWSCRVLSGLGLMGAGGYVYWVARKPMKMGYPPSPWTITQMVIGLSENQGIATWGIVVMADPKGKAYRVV
UniProt Q96A65, sequence (Q96A65 whole entry, looked up): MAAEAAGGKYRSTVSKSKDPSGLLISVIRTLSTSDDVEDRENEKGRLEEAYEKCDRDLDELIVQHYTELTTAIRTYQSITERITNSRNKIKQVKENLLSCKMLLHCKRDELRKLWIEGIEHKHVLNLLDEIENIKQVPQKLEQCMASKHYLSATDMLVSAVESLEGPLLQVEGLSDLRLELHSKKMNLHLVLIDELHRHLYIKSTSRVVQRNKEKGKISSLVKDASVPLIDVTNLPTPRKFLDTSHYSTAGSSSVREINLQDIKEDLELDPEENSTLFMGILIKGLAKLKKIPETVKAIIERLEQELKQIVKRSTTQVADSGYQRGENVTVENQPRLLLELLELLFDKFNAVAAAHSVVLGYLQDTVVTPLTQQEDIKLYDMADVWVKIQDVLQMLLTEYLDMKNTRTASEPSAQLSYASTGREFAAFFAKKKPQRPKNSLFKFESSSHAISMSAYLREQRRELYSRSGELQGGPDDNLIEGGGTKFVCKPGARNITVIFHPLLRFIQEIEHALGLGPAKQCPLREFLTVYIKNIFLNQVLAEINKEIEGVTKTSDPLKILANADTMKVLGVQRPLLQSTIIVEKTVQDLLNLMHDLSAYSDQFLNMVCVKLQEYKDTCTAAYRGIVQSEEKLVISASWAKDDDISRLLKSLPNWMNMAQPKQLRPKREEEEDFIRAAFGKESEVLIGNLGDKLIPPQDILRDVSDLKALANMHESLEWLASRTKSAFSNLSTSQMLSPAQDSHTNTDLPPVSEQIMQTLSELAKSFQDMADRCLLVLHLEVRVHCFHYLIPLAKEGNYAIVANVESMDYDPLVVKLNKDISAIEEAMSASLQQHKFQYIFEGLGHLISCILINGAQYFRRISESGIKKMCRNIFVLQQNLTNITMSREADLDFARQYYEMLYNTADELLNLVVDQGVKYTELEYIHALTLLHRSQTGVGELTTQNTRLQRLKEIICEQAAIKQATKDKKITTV
UniProt Q9H773, sequence (Q9H773 whole entry, looked up): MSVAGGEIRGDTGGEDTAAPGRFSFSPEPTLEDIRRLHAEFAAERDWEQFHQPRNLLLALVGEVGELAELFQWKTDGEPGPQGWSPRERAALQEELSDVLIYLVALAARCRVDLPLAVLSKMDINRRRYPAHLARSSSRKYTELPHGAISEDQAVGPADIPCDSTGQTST
UniProt Q96CS3, sequence (Q96CS3 whole entry, looked up): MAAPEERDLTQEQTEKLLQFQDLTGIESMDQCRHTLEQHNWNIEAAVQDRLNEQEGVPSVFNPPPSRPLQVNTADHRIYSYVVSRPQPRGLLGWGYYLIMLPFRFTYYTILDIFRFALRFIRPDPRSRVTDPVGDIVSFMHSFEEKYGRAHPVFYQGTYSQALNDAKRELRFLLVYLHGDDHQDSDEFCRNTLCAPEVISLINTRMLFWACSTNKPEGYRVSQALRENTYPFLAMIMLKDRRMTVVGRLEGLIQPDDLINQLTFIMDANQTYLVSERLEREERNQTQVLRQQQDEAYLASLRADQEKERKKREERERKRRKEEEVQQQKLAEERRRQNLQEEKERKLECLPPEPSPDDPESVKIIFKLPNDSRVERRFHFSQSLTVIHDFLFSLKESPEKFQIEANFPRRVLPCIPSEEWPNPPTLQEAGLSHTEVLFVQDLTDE
UniProt Q96G46, sequence (Q96G46 whole entry, looked up): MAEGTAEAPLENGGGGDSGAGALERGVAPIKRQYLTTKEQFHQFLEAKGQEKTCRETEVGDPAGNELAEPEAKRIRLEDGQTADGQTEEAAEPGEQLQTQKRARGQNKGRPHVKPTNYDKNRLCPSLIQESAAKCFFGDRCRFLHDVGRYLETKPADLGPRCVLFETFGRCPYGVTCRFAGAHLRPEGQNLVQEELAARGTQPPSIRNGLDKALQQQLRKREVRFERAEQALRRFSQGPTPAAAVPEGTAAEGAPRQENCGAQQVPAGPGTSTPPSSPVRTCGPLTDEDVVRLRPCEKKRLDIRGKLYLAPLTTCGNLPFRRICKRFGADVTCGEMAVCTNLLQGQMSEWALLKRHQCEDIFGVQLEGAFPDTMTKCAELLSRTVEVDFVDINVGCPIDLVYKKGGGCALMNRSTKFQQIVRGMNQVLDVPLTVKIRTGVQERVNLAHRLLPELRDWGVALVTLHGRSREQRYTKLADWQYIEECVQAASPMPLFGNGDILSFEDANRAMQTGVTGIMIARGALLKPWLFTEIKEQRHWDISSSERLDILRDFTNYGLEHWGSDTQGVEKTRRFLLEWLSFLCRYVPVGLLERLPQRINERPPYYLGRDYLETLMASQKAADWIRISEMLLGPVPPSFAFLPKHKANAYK
UniProt Q0VG06, sequence (Q0VG06 whole entry, looked up): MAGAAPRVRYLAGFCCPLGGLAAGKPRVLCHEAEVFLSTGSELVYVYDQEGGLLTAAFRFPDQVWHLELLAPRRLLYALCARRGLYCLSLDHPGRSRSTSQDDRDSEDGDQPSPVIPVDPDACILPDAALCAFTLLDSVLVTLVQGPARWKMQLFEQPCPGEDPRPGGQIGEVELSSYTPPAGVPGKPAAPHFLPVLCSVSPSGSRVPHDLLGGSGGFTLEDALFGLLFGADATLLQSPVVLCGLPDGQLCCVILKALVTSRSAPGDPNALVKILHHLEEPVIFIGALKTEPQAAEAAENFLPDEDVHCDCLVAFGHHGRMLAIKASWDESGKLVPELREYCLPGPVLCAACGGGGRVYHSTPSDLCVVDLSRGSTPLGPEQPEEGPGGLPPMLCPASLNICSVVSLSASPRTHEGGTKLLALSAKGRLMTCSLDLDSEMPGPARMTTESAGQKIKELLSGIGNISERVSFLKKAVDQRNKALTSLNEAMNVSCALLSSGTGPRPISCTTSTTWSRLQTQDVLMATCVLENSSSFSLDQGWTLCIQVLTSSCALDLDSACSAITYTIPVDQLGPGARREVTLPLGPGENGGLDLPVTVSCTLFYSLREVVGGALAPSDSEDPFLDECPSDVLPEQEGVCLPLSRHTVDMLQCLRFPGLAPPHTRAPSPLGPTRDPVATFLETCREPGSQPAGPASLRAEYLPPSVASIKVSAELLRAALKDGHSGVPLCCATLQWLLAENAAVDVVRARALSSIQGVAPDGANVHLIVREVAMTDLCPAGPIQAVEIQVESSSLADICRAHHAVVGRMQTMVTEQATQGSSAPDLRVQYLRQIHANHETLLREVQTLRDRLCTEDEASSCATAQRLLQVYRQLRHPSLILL
UniProt Q9BV94, sequence (Q9BV94 whole entry, looked up): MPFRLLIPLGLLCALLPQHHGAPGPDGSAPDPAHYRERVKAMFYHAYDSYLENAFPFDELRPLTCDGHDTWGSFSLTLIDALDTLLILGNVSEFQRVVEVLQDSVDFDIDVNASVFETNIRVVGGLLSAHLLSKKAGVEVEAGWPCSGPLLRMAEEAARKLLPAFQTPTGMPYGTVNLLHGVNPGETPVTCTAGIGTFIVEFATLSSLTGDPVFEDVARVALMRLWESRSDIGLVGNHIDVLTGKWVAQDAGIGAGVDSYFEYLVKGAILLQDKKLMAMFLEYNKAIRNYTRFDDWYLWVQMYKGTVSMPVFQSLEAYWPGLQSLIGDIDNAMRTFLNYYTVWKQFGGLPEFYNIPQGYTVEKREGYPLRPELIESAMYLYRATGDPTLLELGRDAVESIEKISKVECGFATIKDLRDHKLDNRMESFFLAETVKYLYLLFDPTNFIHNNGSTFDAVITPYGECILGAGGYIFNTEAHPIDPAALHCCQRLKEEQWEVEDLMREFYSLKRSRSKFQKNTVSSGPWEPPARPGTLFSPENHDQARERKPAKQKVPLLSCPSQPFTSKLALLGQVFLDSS

Target	log2 fold change (bafetinib)	log2 fold change [1]	log2 fold change (nilotinib)	log2 fold change [2]	log2 fold change (dasatinib)	log2 fold change [3]	log2 fold change [4]	log2 fold change [5]	log2 fold change (tipifarnib)	log2 fold change (mubritinib)
EPHX2 (UniProt E5RI53)	-0.17	–	–	–	–	–	–	–	–	–
EEF1D isoform 2 (UniProt P29692)	0.025	-0.011	-0.066	-0.01	-0.051	0	-0.007	-0.044	-0.103	0.081
FAM177A1 isoform 2 (UniProt Q8N128)	-0.125	-0.007	-0.113	0.005	-0.098	-0.044	0.038	-0.005	-0.01	0.004
DCTN1 isoform 4 (UniProt Q14203)	0.057	0.037	-0.052	-0.052	-0.256	-0.018	0.003	-0.015	-0.054	0.038
FAF2 (UniProt Q96CS3)	-0.058	-0.022	-0.042	-0.049	-0.075	0	0.017	-0.04	-0.021	-0.011
CUX1 isoform 3 (UniProt P39880)	-0.054	-0.032	-0.008	-0.06	-0.016	0.044	0.023	0.08	0.046	0.037
EDEM2 (UniProt Q9BV94)	0.094	0	-0.096	0.003	0.114	-0.011	-0.046	0	0.15	-0.117
FADS1 (UniProt F5GYH4)	0.034	–	–	–	–	–	–	–	–	–
EDC3 (UniProt Q96F86)	-0.022	-0.013	-0.142	-0.127	-0.006	-0.151	-0.019	-0.006	-0.035	0
DCUN1D1 (UniProt Q96GG9)	-0.083	0.026	-0.025	-0.018	-0.047	0	0.008	0.03	-0.059	0.015
CTSH (UniProt P09668)	-0.071	-0.034	0.166	0.03	0.084	-0.041	0.055	0.056	0.09	-0.063
DHFR (UniProt P00374)	0.191	0.026	0.185	-0.022	-0.187	0.076	0	0.182	0.177	-0.225
EDC4 (UniProt Q6P2E9)	0.006	0	0.013	-0.077	-0.018	-0.119	-0.046	-0.031	-0.038	-0.019
FAAP100 (UniProt Q0VG06)	0.201	0.043	-0.032	-0.005	0.035	-0.039	-0.005	0.101	0.1	0
EIF4G1 isoform 8 (UniProt Q04637)	-0.002	0.046	-0.223	-0.11	-0.157	-0.17	-0.155	-0.117	-0.083	-0.071
DAB2 (UniProt P98082)	-0.041	0.085	-0.152	0.002	-0.178	-0.098	0.01	-0.007	-0.042	-0.024

Target	log2 fold change (bafetinib)	log2 fold change [1]	log2 fold change (nilotinib)	log2 fold change [2]	log2 fold change (dasatinib)	log2 fold change [3]	log2 fold change [4]	log2 fold change [5]	log2 fold change (tipifarnib)	log2 fold change (mubritinib)
E2F4 (UniProt Q16254)	-0.053	-0.026	-0.016	-0.141	-0.095	0.012	-0.007	-0.006	-0.009	0.01
EED, A0A5F9ZI63	0.019	-0.024	-0.027	0.043	0.015	-0.025	-0.076	-0.029	-0.014	-0.066
DYNC1I2 isoform 5 (UniProt Q13409)	-0.071	-0.018	0.015	0.002	-0.012	0.011	0.003	-0.008	-0.038	0.046
CYB561A3 isoform 2 (UniProt Q8NBI2)	0.03	-0.223	0.012	0.065	0.034	-0.029	0.004	-0.044	-0.087	-0.015
ERCC6 (UniProt Q03468)	-0.775 (active)	-0.016	0.041	-0.087	-0.043	-0.021	0.129	-0.094	0.019	0.059
DMXL1 (UniProt Q9Y485)	-0.14	-0.034	-0.002	0.018	-0.099	-0.012	0.021	0.021	-0.035	-0.053
DUS3L (UniProt Q96G46)	-0.041	-0.02	-0.073	-0.059	-0.005	0.021	-0.064	-0.017	0.053	-0.115
DTNBP1 (UniProt Q96EV8)	0.014	0.004	-0.047	-0.027	0.072	0.016	0.053	0.036	-0.083	-0.081
EXOC4 (UniProt Q96A65)	0.012	0.11	-0.068	-0.155	-0.15	-0.031	-0.026	0.013	-0.088	0.078
DCTPP1 (UniProt Q9H773)	-0.053	0.105	0.008	-0.013	0.068	-0.025	0.073	0.029	0.074	0.047
DNAH11 (UniProt Q96DT5)	0.097	-0.396	0.101	0.015	-0.036	0.072	-0.441	0.126	0.344	-0.276
DMAC1 (UniProt Q96GE9)	-0.138	-0.047	-0.083	0.067	0.118	-0.007	-0.014	0.095	-0.156	0.085
DYNC1LI2 (UniProt O43237)	-0.041	-0.004	0.109	0.015	-0.068	0.125	-0.184	0.052	-0.01	0.024
DNAJC7 (UniProt Q99615)	-0.047	0.031	-0.107	-0.048	-0.136	0.024	0.068	0.058	-0.012	0.037
EXOC2 (UniProt Q96KP1)	0.021	-0.089	-0.002	-0.135	-0.301	0.028	-0.011	-0.081	-0.066	0.035
